Results: the supplement of paper PMC11417369
± gives the standard deviation of the averaged measurements. Over roughly 25,000 sequences, “ln(normalized median fluorescence intensity)” has its median near 8.6; the highest 2% begin near 10. The full list was thinned out, with the highest values kept by preference.

test system: PfAP2-EXP AP2 domain (GST-tagged); experiment: gcPBM binding intensity (ln(normalized median fluorescence intensity)); higher = stronger DNA binding
Method in brief: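 Plasmodium falciparum DNA-binding domains carrying a GST tag were expressed in E. coli and applied for 1 h, at about 25 μg on average, to an Agilent 4 × 180k array. The array held primer-extended double-stranded 36-bp intergenic genomic probes together with negative controls, and binding took place in 1× PBS with 1% milk, 0.2 mg/ml BSA, 0.5% salmon testes DNA and 0.03% Triton X-100. An Alexa488 anti-GST antibody detected bound protein, and the array was scanned at 488 nm. Binding intensity is taken as the highest Masliner-normalised natural-log median intensity across replicate spots of either probe orientation.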

| Sequence | gcPBM binding intensity (ln) |
| --- | --- |
| TATATATATATATATACATGCATTTCTCATGTACAT [TGCATGCA_site621] | 10.2 ± 0.33 |
| ATTTTATTTTTTGAGTGTACTAGTTCAACAACTCCG [XGTACX_site8600] | 8.72 ± 0.52 |
| GGACAAGTTTTTTACATAAATAAAAAAAATAAAAAA [XGTACX_negctrl_site125] | 8.44 ± 0.42 |
| TAATTTTAAATATCTTCACACATTATATTTTTATAT [CACACA_site5411] | 8.34 ± 0.42 |
| AACGCACATATATTTATGTATATATATATATATATA [GTGCAC_negctrl_site478] | 10.2 ± 0.31 |
| ATTTTTTTCTTAGGAGTGCACTTATATTTATTTTAT | 9.12 ± 0.11 |
| TACATCTTACTACTTATAATATAATATAGTATGAAT [TGCATGCA_negctrl_site8] | 8.21 ± 0.43 |
| TTTTTATTTTTAAAGGCACACACATTTTTATTTTTA [CACACA_site8624] | 8.41 ± 0.31 |
| TATATTTACTTATGAAGTACATATATATATATATAT [XGTACX_site5069] | 10.3 ± 0.21 |
| AAATCAAACTTTGGTGTGCACAAATATATACATATA [GTGCAC_site9986] | 9.1 ± 0.29 |
| TATATATATAAACACACACACATATATATATATATA [CACACA_site4584] | 10.1 ± 0.35 |
| ATATTTTATTTATATACACACACATATATATATTAT [CACACA_site8177] | 8.79 ± 0.47 |
| TTTATTTTTTGTGGCACACAGAAGAAACAAGAACAA [CACACA_site1696] | 9.12 ± 0.35 |
| TACAAAAAAAGATGATGTACAATGAAAAATAAGAAA [XGTACX_site5840] | 9.18 ± 0.37 |
| AATGGATGGTCCAAATGTACATATATATATATATAT [XGTACX_site4800] | 10.1 ± 0.41 |
| ATTTTAGGAAAAAAAAGTACATATAATTTTTTATAT [XGTACX_site6954] | 8.19 ± 0.31 |
| GGAAAAACCATTCGCACACACACATAATATATAATA [CACACA_site1424] | 8.66 ± 0.47 |
| TAACTAAGGAATAATACACACAGAAATATAGATTTA [CACACA_site6293] | 8.41 ± 0.42 |
| GAATAATCTAGAAACACACAAACACGACAAAAGAAA [CACACA_site4135] | 8.93 ± 0.55 |

| Sequence | gcPBM binding intensity (ln) |
| --- | --- |
| ATGTAGAATTGTAAATGTACATGAAACACATATTCA [XGTACX_site3436] | 8.79 ± 0.34 |
| ATATTTTTTTTCTACACACATACAAATATATATTAT [CACACA_site2359] | 8.97 ± 0.46 |
| GAAGAAAAATAAAAAGTGCAAAAAAAGTAAAAATTT [GTGCAC_site9897] | 8.95 ± 0.49 |
| TAATCATTTTTAAATTGTACAATTTATATAATAAGT [XGTACX_site6081] | 8.5 ± 0.26 |
| TGGTAAATTTACCGTTGTACATTCATTTATAACATT [XGTACX_site8910] | 8.68 ± 0.42 |
| ATAGGTAATAATAATACACACGGTGAAATATAGATG [CACACA_site9336] | 8.88 ± 0.47 |
| CGCATAAAGACAAGAACACACATATAGATTGTAGTA [CACACA_site3693] | 8.27 ± 0.49 |
| ATTTCCTGGCTACTGTGTACTGACCTCCAGACTGCT [XGTACX_site2005] | 8.81 ± 0.55 |
| TTGTGTTATCACACGAAGGGGATAAGACATAAATGT [TGCATGCA_negctrl_site368] | 8.49 ± 0.49 |
| TATATAAAAATCAATTGTACTTTTTTTTTTTTTTTT [XGTACX_site7327] | 8.52 ± 0.16 |
| AATACATACATACATACATGCATATATATATATATA [TGCATGCA_site462] | 10.2 ± 0.14 |
| AAAATAATAAATAAATGTACATATATATATATATAT [XGTACX_site3078] | 10.2 ± 0.47 |
| ATTATATATATAAAGTGTACAAAAAAAAAAAAAAAA [XGTACX_site3134] | 8.46 ± 0.33 |
| TGAAATGATATATAAACACACATATATATATATATA [CACACA_site3511] | 10 ± 0.36 |
| TCATATTATAAAAAATGTACAAGGAAAAAATATATA [XGTACX_site337] | 9.06 ± 0.58 |
| TATATTTGGTTTCATTCATTTTTATAGAAATCTCAA [CACACA_negctrl_site1412] | 8.48 ± 0.47 |
| TTGGATAAAAAATATGTACACACATATAGATATCTA [CACACA_site8862] | 8.48 ± 0.31 |
| TAGAAATAAGAAAAATGTACATATAATATTGAAAGT [XGTACX_site3043] | 9.17 ± 0.35 |
| AAAAAAAAAAAACACACACACACACCCATACATACA [CACACA_site707] | 8.65 ± 0.56 |

| Sequence | gcPBM binding intensity (ln) |
| --- | --- |
| AACAGACATAGACACACACACATATATTTATTTATA [CACACA_site7571] | 8.64 ± 0.4 |
| TAATTTTTTTTAATAACACACATATATATATATATA [CACACA_site813] | 10.47 ± 0.042 |
| AAACATAAGAAACACACACACATATATATATATATA [CACACA_site3642] | 10.1 ± 0.35 |
| CAAGGAACCGGACACACACACATAAATGTATTTATA [CACACA_site4574] | 8.46 ± 0.5 |
| TTTTTAAAACATATCACACATATATATATATATATA [CACACA_site5991] | 10.3 ± 0.41 |
| AAAAAAAAAAAATACACACACATATATATATATATA [CACACA_site2224] | 10.2 ± 0.23 |
| AATACCCAAGGACACACACACACATATATATATATA [CACACA_site8345] | 10.2 ± 0.26 |
| TATTATATGTATTGCACACCTTCAACAACTACTTCT [CACACA_site655] | 9.03 ± 0.14 |
| TATATTAGAAGAAATTCACACATTCATGTAATCTTA [CACACA_site4706] | 8.07 ± 0.33 |
| ATTTATTTATTTATATGTACATATATATATATATAT [XGTACX_site339] | 10.1 ± 0.3 |
| TTCCCCCCCAGACACACACACACATACATACCACAT [CACACA_site2305] | 10.5 ± 0.24 |
| AAAAAAATAAATAAATGTACATATATAAAACATTGT [XGTACX_site2136] | 8.87 ± 0.33 |
| CTTACCAAAAGACACACACACACAAGATATATAAAT [CACACA_site6964] | 8.77 ± 0.56 |
| TTAATATATTTTAAAAGTACATAATATTATTTTTTA [XGTACX_site3642] | 8.04 ± 0.26 |
| TGCATATACGCAAGCACACATATATATATATATATA [CACACA_site1069] | 10.2 ± 0.51 |
| AATAAATATAAATACACACCCATATAAATATAAATA [CACACA_site7264] | 8.64 ± 0.51 |
| AAAATTTATATAAGCACACAAATATATATTTATATC [CACACA_site3291] | 8.55 ± 0.47 |
| GTAAATATATAAACATGTACATATATAAATATATAA [XGTACX_site7262] | 8.51 ± 0.33 |
